Compound activity deposited in PubChem by National Center for Advancing Translational Sciences (NCATS).
HPGD block: qHTS Assay for Inhibitors of HPGD (15-Hydroxyprostaglandin Dehydrogenase); 15-hydroxyprostaglandin dehydrogenase [NAD(+)] (Homo sapiens), P15428; purified HPGD, NADH fluorescence kinetic, PGE2 substrate; Potency, µM, for the others: top-dose activity change, negative = inhibition, usual class: inhibitors; hit rate 4.3% among 150,000; further: potency means the concentration at half of the fitted maximal effect
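20 nM HPGD preincubated 15 min at room temperature with compound in 50 mM Tris-HCl pH 8, 0.01% Tween 20. Started with 1 mM NAD+ and 30 uM prostaglandin E2; NADH fluorescence (360/450 nm) read 5 times over 30-s intervals, last minus first.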
ALOX12 inhib: qHTS Assay for Inhibitors of 12-hLO (12-human lipoxygenase) | Polyunsaturated fatty acid lipoxygenase ALOX12 (Homo sapiens), P18054 | purified 12-hLO, xylenol orange hydroperoxide absorbance | Potency, µM (highest dose often 57.1 µM), for the others: at the highest dose activity change, negative = inhibition, hits mostly inhibitors | hit rate 0.12% among 150,000 | AID 1452, 2008; active means well fitted curve in the direction sought with a large enough effect; inconclusive means small, poorly fitted or top-dose-only effect, or another doubt; inactive means no such curve, though single readings can be large; an effect the other way counts as inactive or inconclusive; further: potency means the concentration at half of the fitted maximal effect; nearly all actives have a fitted effect of over 55% in size
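Hydroperoxide output read as Fe(III)-xylenol orange absorbance, 573-to-405 nm ratio, after 30 min reaction with 40 uM arachidonic acid. Enzyme: 150 nM purified human 12hLO, 15 min compound preincubation; 25 mM Hepes pH 7.0, room temperature.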
PNC inhibitor: High Content Assay for Compounds that inhibit the Assembly of the Perinucleolar Compartment; activity change (PNC), negative = inhibition, % at 10 µM; PC3M PTB-GFP, PNC prevalence imaging, 16 h; hits give low values; AID 2417, 2010; hit rate 3.1% among 140,000;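 active means readout at or below -70, meaning at least 70% loss of cells showing the perinucleolar compartment, a nuclear body marking cancer cells; inconclusive means readout between -30 and a set limit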;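 further: plate controls were DMSO wells for no effect and camptothecin positive control wells for full effect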
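PC3M cells stably expressing PTB-GFP, 750–1000 cells/well, treated 16 h at 37 °C with compound (23 nl of library stock), in duplicate. After paraformaldehyde fixation and Hoechst stain, imaged at 20x; PNC prevalence scored by image analysis.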
ALDH1A1 inh: qHTS Assay for Inhibitors of Aldehyde Dehydrogenase 1 (ALDH1A1); hit rate 7.3% among 220,000; Aldehyde dehydrogenase 1A1 (Homo sapiens), P00352; Purified ALDH1A1, NADH fluorescence, propionaldehyde substrate; Potency, µM (titrated, usually from 75.3 µM), inactives show at the top dose activity, negative = inhibition, most hits filed as inhibitors;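 further: potency means the concentration at half of the fitted maximal effect; plate controls were no enzyme wells and a reference inhibitor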
Target sequence (P00352 whole entry, looked up): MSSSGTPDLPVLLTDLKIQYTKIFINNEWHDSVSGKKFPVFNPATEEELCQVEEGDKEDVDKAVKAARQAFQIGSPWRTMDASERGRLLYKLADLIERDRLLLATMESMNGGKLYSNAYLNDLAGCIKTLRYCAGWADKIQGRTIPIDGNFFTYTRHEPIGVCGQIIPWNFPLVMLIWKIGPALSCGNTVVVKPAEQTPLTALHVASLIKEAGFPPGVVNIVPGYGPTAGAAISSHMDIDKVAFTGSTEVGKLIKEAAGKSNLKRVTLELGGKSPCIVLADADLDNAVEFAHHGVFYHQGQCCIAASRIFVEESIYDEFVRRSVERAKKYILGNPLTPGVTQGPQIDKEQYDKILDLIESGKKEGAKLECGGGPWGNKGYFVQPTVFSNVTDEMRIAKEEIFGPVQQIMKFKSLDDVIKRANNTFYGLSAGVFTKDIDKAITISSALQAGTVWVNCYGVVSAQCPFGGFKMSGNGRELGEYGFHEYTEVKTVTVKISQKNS
IMPase inh: qHTS Assay for Identifying the Cell-Membrane Permeable IMPase Inhibitors | Inositol monophosphatase 1 (Rattus norvegicus), P97697 | CHO-M1 cells, IP1 accumulation, HTRF TR-FRET ratio | inhibition (IP1 accumulation), % at 46.1 µM | 120,000 tested, under 10 active | AID 901, 2007; active means well fitted curve in the direction sought with a large enough effect in the signal ratio, not every such curve was filed as active; inconclusive means small, poorly fitted or top-dose-only effect, or a change in a side signal; inactive means no such curve, though single readings can be large or run the other way; the % refers to the signal ratio;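 further: cells stimulated with carbachol in lithium chloride buffer; plate controls were DMSO basal wells for no effect and reference inhibitor wells for full effect; higher means more IMPase inhibition seen as more IP1 and lower FRET ratio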
Target sequence (P97697 whole entry, looked up): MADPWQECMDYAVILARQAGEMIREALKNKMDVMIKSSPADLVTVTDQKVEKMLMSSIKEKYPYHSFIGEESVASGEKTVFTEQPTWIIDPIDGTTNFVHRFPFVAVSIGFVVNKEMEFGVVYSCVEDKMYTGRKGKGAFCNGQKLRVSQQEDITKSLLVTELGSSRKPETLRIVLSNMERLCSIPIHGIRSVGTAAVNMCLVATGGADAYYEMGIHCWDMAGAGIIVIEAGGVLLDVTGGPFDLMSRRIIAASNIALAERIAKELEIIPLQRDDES
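Carbachol-driven Gq signalling in CHO-M1 cells (2000/well) generates IP1. Compounds that block IMPase raise IP1 and so reduce the FRET signal from Eu-anti-IP1 and d2-IP1 after a 10 min room-temperature lysis.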
IMPase Li inh: qHTS Assay for Identifying the Cell-Membrane Permeable IMPase Inhibitors: Potentiation with Lithium | CHO-M1 cells, IP1 TR-FRET (IP-One), carbachol + lithium | Potency, µM (doses to about 59.4 µM), inactives show at the top dose activity, negative = IMPase inhibition, most hits filed as inhibitors | hit rate 0.35% among 210,000 | AID 1457, 2008; active means well fitted curve in the direction sought with a large enough effect; inconclusive means small, poorly fitted or top-dose-only effect, or another doubt; inactive means no such curve, though single readings can be large; an effect the other way counts as inactive or inconclusive;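 further: IP1 builds up when IMPase is blocked and the TR-FRET signal falls; potency means the concentration at half of the fitted maximal effect; plate controls were basal vehicle for no effect and high inhibitor control for full effect; nearly all actives have a fitted effect of over 50% in size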
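CHO cells stably expressing M1 receptor (2000/well, cultured 16–30 h) treated 30 min at 37C with compound plus low lithium. Cytosolic IP1 by TR-FRET (665/620 ratio and 620 channel) after 10 min lysis; AC50 by Hill fit.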
* hit, by the source's call; ? = inconclusive; . = no result shown; [ ] = remark or other dose. Shown are actives, neighbours in structure and some others; about 11% of the full set was active somewhere. Unless noted, the call rests on the fitted dose curve; in most records, active means well fitted inhibition curve with a large enough effect (not every such curve was filed as active); inconclusive means small, poorly fitted or top-dose-only effect, or another doubt; inactive means no such curve, though single readings can be large or run the other way. Unless noted, on the % scale 0 is the no-effect control and ±100 the full control effect.

SMILES | HPGD block | ALOX12 inhib | PNC inhibitor | ALDH1A1 inh | IMPase inh | IMPase Li inh
COC(=O)c1ccc(C2/C(=C(/O)c3ccc(OC)cc3)C(=O)C(=O)N2Cc2ccco2)cc1 (stereo not given) | -11% | -10% | -5 | 18µM* | 5 | ?
O=C(NCc1ccco1)c1ccc2c(c1)N(Cc1ccccc1)C(=O)CS2 | -5% | -2% | -10 | 0% | 18 | 51%[38.3 µM]
CCC1=C(OC(=O)N(CC)CC)N2C(=O)OC(=NCCOC)[C@]2(Cc2ccccc2)[C@H]2C1=CC[C@H]1C(=O)N(CC(=O)OC)C(=O)[C@H]12 | -3% | -1% | . | 9% | . | -5%
CC1(C)CC(=O)C(=Cc2cn(-c3ccccc3)nc2-c2ccc(Cl)cc2)C(=O)C1 | 1.1µM* | 6% | 20 | ? | -23 | -22%[38.3 µM]
O=Cc1cccc(OC(=O)c2ccc(Cl)cc2Cl)c1 | 16µM* | -20% | 48 | -14% | -11 | 14%[38.3 µM]
C/C=C/Cn1c(SCc2ccc(C)cc2)nc2c1c(=O)[nH]c(=O)n2C | 14µM* | 0% | ? | ? | -7 | 18%[38.3 µM]
O=C(CN1CCCC1)N1c2ccccc2C=Cc2ccccc21 | . | . | . | 5% | . | 31%
O=[N+]([O-])c1c(Nc2ccccc2)ccc2nonc12 | -12% | -2% | 34 | -3% | -2[1.84 µM] | 18%[38.3 µM]
CNS(=O)(=O)c1ccc(OC)c(-c2nnc3c4ccccc4c(C)nn23)c1 | 16µM* | -1% | ? | ? | -10 | -4%[38.3 µM]
COc1ccc(C(C(=O)NCCC(C)C)N(CCN2CCOCC2)C(=O)Cn2nnc3ccccc32)c(OC)c1 (stereo not given) | . | . | . | 0% | . | 10%
CCCSc1nnc(CSc2nc3nc(C)cc(C)n3n2)o1 | -12% | 5% | -11 | 5% | -1 | -2%[38.3 µM]
Cc1ccc(Cn2c(C)cc3c(c2=O)C(c2cccs2)C(C#N)=C(N)O3)cc1 (stereo not given) | -6% | 3% | ? | 5% | ? | -11%[38.3 µM]
O=C(NCCN1C(=O)C2C3C=CC(C3)C2C1=O)Nc1cccnc1 (stereo not given) | 3% | 0% | -28 | -12% | 3 | 0%[38.3 µM]
O=[N+]([O-])c1ccc(N2CCCCC2)cn1 | . | . | . | 1% | . | 15%
COc1ccc(N=C2C(=O)N3CCCc4cccc2c43)cc1 | -20% | -2% | 37 | 0.035µM* | . | 2%
CC(C)NC[C@@H](O)COc1ccc(CCOCC2CC2)cc1 | -4% | -2% | . | -6% | -3 | 7%
COC(=O)c1cccc(NC(=S)NCCC2=CCCCC2)c1 | ? | ? | 40 | 28µM* | 7 | 12%[38.3 µM]
CCN(CC)S(=O)(=O)N1CCC(C(=O)NCC2COc3ccccc3O2)CC1 (stereo not given) | -15% | 8% | 195 | 2.5µM* | -14 | 4%
Cc1cc(C)n(C(=O)CNC(=O)COc2ccccc2)n1 | 32µM* | -2% | -9 | 11% | -6 | 4%[38.3 µM]
COC(=O)/C(C#N)=C/c1ccc(OC(=O)c2ccccn2)cc1 | ? | 1% | 29 | 3.5µM* | . | 4%
COC(=O)Cn1c(=NC(=O)c2ccc([N+](=O)[O-])s2)sc2cc(Br)ccc21 | -14% | -2% | -93* | 8.9µM* | . | -3%
Cc1ccc(-c2nnc(Nc3cccc(Cl)c3)c3ccccc23)cc1S(=O)(=O)NCC1CCCO1 (stereo not given) | . | . | . | . | 4 | .
CCOC(=O)Oc1c(OC)cc(C(=O)O[C@H]2C[C@H]3CN4CCc5c([nH]c6cc(OC)ccc56)[C@@H]4C[C@H]3[C@@H](C(=O)OC)[C@@H]2OC)cc1OC | -13% | 1%[25.6 µM] | . | 3%[20.9 µM] | -5[20.6 µM] | 0%
c1cc2c3c(c1)ccc1cccc(c13)C2 | -8% | -3% | . | -5% | . | -21%
CCN1C(=C(C#N)C#N)C=Cc2ccccc21 | . | . | . | ? | . | 2%
SMILES | HPGD block | ALOX12 inhib | PNC inhibitor | ALDH1A1 inh | IMPase inh | IMPase Li inh
CC(=O)NCCc1ccc(S(=O)(=O)Nc2cccnc2)cc1 | -2% | 4% | -82* | 0% | 7 | 0%
OCC1O[C@H](OC2C(CO)O[C@@](O)(CO)C2O)C(O)C(O)C1O (stereo not given in full) | -10% | -1% | . | 2% | . | 31%
CCOC(=O)c1c(NC(=O)c2ccoc2C)sc(C(=O)N(C)C)c1C | ? | -7% | -13 | 20µM* | 0 | 27%[38.3 µM]
FC(F)(F)c1nc(NCC2CCCO2)c2nnn(Cc3ccccc3Cl)c2n1 (stereo not given) | . | . | . | -9% | . | 11%
COc1ccc(CC(=O)NNC(=S)Nc2ccccc2)cc1Br | -25% | -23% | -1 | ? | 8 | -1%[38.3 µM]
C/C(N=NC(=[SH+])SCc1ccccc1)=C1\C=CC=CN1.[Cl][Cu] | 3.5µM* | . | . | 2.5µM* | . | 2%
Cc1ccccc1OC1C=CC(c2ccccc2)OC1CO (stereo not given) | . | . | . | 0%[13.5 µM] | . | .
CCOc1ccccc1OCCCn1c(-c2ccc(Cl)cc2)nc2ccccc2c1=O | . | . | . | . | -12 | .
S=c1[nH]nc(-c2ccncc2)n1Cc1ccccc1 | -8% | -2% | ? | -12% | 0 | -1%[38.3 µM]
Cc1ccc(S(=O)(=O)NCCCCCC(=O)Nc2nccs2)cc1 | -6% | -18% | 32 | 16µM* | -2 | -1%[38.3 µM]
C[C@H](Br)C(=O)c1ccc2cc(Br)c3ccccc3c2c1 | 1% | 4%[11.4 µM] | . | ? | . | -7%
CC(C)OC(=O)CN1C(=O)S/C(=C/c2ccc(N3CCCCC3)o2)C1=O | -13% | -8% | -4 | 7.1µM* | 3 | 34%[38.3 µM]
Cc1ccc(S(=O)(=O)Nc2ccccc2/C=N/c2nc3ccccc3n2C(C)C)cc1 | -19% | -2% | -92* | 21% | -6 | -1%
S=C(c1ccc(Cl)cc1)N1CCN(Cc2ccccc2)CC1 | . | . | . | -18% | . | 11%
COC(=O)/C=C/c1cnc2ccccc2c1 | . | . | . | -15% | . | -5%
COC(=O)N/N=C\c1c(C)nn(-c2ccccc2)c1Cl | -20% | -1% | -20 | 4% | -1 | 6%
CC1(C)CC(=O)C(C=Nc2ccc(NC3=C(C#N)C(=O)CC(C)(C)C3)cc2)=C(O)C1 | . | . | . | 7.1µM* | . | 0%
Cc1c(C(=O)N2CCCCC2)sc(NC(=O)C2CC2)c1C#N | 14µM* | -3% | 25 | -6% | -9 | -1%[38.3 µM]
C=CCn1c(N)cc(=O)nc1SCC(=O)N1CCN(c2ccc(F)cc2)CC1 | -7% | -1% | 6 | 14µM* | 4 | -5%[38.3 µM]
COC(=O)C(Cc1c[nH]c2ccccc12)NC(=O)c1cc(-c2ccc(OC)c(OC)c2)oc1C (stereo not given) | 32µM* | -8% | 38 | 28µM* | 6 | 13%
